HTT ATP protect = Huntington cell model cytoprotection by ATP luminescence. PC12 HTT-Q103 induced, cytoprotection, ATP luminescence, 40 h. Potency, µM (doses to about 56.4 µM), without a hit: cytoprotection (ATP increase), actives largely listed as activators. actives 0.14% (n = 230,000); active means well fitted curve in the direction sought with a large enough effect; inconclusive means small, poorly fitted or top-dose-only effect, or another doubt; inactive means no such curve, though single readings can be large; an effect the other way counts as inactive or inconclusive; further: % of control where 0% means no effect; nearly all actives have a fitted effect of over 45% in size
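Readout: ATPlite luminescence (ATP level). Model: stable PC12, inducible Htt exon1 Q103-GFP. Inducer: tebufenozide, 100 nM final. Compounds: dose series. No G418 in medium.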
ALDH1A1 block = inhibitors of human aldehyde dehydrogenase 1A1. actives 7.3% (n = 220,000). P00352. Purified ALDH1A1, NADH fluorescence, propionaldehyde substrate. Potency, µM (titrated, usually from 75.3 µM), for the others: at the top dose activity, negative = inhibition, hits mostly inhibitors;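 further: plate controls were no enzyme wells and a reference inhibitor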
HttQ103 aggreg = mutant huntingtin aggregation inhibition | Potency, µM (highest dose often 46.1 µM), for the others: top-dose activity change, negative = inhibition, most hits filed as inhibitors | PC12 HttQ103-GFP aggregates, Acumen cytometry, 40 h | actives 1.1% (n = 220,000); active means well fitted curve in the direction sought with a large enough effect; inconclusive means small, poorly fitted or top-dose-only effect, or another doubt; inactive means no such curve, though single readings can be large; an effect the other way counts as inactive or inconclusive; further: on the % scale 0 is the no-effect control and ±100 the full control effect; nearly all actives have a fitted effect of over 60% in size
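PC12 cells with ecdysone-inducible HTT exon1 Q103-GFP, induced by 100 nM tebufenozide, given compounds in a concentration series. GFP aggregates (1–25 um, 6 SD above background) counted in lysates by laser-scanning cytometry, 488 nm excitation.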
HPGD block = HPGD (human) dehydrogenase inhibition; P15428; purified HPGD, NADH fluorescence kinetic, PGE2 substrate; Potency, µM, for the others: at the top dose activity change, negative = inhibition, most hits filed as inhibitors; actives 4.3% (n = 150,000); AID 894; further: on the % scale 0 is the no-effect control and ±100 the full control effect
Target sequence (P15428 whole entry, looked up): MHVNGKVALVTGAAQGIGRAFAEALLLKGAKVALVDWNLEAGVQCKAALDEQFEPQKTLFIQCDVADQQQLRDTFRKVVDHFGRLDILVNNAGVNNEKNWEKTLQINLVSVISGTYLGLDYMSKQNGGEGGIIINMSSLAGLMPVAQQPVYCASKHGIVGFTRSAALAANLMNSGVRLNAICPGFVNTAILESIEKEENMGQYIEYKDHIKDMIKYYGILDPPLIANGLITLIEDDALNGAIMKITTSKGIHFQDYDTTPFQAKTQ
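20 nM HPGD preincubated 15 min at room temperature with compound in 50 mM Tris-HCl pH 8, 0.01% Tween 20. Started with 1 mM NAD+ and 30 uM prostaglandin E2; NADH fluorescence (360/450 nm) read 5 times over 30-s intervals, last minus first.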
LMNA splice mod = changes lamin A minigene splicing in HeLa cells; HeLa LMNA splicing GFP/RFP minigene ratio, 48 h; Potency, µM (titrated, usually from 46.1 µM), for the others: at the highest dose ratio change, negative = inhibition, most hits filed as inhibitors; actives 0.01% (n = 200,000); active means well fitted inhibition curve with a large enough effect in the signal ratio, with a control signal flat, not every such curve was filed as active; inconclusive means small, poorly fitted or top-dose-only effect, or effect the other way, or a change in a side signal; the % refers to the signal ratio; further: on the % scale 0 is the no-effect control and ±100 the full control effect
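S3 HeLa stable clones carrying a lamin A-EGFP splicing minigene plus DsRed2 were seeded at 600 cells/well in Opti-MEM with 2% FBS, pin-dosed and incubated 48 h at 37°C. Acumen cytometry (488 nm) gave the GFP/RFP total-intensity ratio.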
JMJD2E inh = JMJD2E (human) inhibition | actives 1.6% (n = 230,000) | JMJD2E catalytic domain, FDH-coupled NADH fluorescence (FDH is formaldehyde dehydrogenase) | Potency, µM (top dose mostly 57.1 µM), for inactives: at the top dose activity change, negative = inhibition, usual class: inhibitors | AID 2147;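 further: 0% = wells with enzyme and -100% = buffer wells without enzyme; nearly all actives have a fitted effect of over 50% in size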
Target sequence (B2RXH2 1-337 limits assumed): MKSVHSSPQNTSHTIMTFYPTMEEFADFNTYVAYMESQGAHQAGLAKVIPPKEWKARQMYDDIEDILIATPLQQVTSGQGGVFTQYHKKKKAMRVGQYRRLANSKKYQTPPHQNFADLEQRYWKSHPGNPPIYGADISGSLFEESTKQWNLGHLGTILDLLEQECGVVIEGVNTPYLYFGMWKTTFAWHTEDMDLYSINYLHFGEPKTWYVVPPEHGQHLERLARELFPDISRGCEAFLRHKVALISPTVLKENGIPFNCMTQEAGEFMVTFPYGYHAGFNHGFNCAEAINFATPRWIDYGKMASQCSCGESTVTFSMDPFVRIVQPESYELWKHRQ
Numbers without * were called inactive; u = inconclusive; x = no result shown; [ ] = another dose, or the depositor's remark. The list is not random: actives were taken first. Their share in the collection is about 9.2%. Unless noted, the call rests on the fitted dose curve; in most records, active means well fitted inhibition curve with a large enough effect (not every such curve was filed as active); inconclusive means small, poorly fitted or top-dose-only effect, or another doubt; inactive means no such curve, though single readings can be large or run the other way. Potency means the concentration at half of the fitted maximal effect.

SMILES	HTT ATP protect	ALDH1A1 block	HttQ103 aggreg	HPGD block	LMNA splice mod	JMJD2E inh
C=CCSC1=C(C#N)C(c2ccc(C(C)C)cc2)CC(=O)N1 (stereo not given)	-1%	28µM*	1%	-14%	-6%	1%
CCN1CCS/C1=C/C=C/C1=[N+](CC)CCS1	-25%[10 µM]	x	0.5µM*	-19%	u	28µM*
CC(C)(C)NC(=O)C(c1ccncc1)N(C(=O)Cn1nnc(-c2ccc(F)cc2)n1)c1ccccc1 (stereo not given)	10%[10 µM]	3.2µM*	4%[9.22 µM]	x	x	-4%
CCOC(=O)c1c(C)oc2nc(C)nc(N3CCN(c4ccc(C(C)=O)cc4)CC3)c12	x	x	x	x	11%[46 µM]	x
COc1ncc2nc(-c3cc(F)cc(F)c3)c(=O)n(C)c2n1	8%	-3%	x	x	-2%	x
O=C(/C=C/c1ccccc1Cl)Nc1ccc(-c2nnc3n2CCCCC3)cc1	u	-4%	-9%	4µM*	-5%	-17%
CCCCNC(=S)N(C)N=C1CCC(c2ccccc2)CC1 (stereo not given)	0%[10 µM]	0.63µM*	5%	x	u	-3%
O=c1c(-c2ccc(Cl)cc2)nc2cnc(Oc3ccccc3)nc2n1C1CC1	20%	u	x	-11%	x	x
COc1ccc(N2C(=O)C3CCCN3C2c2ccccc2OC)cc1 (stereo not given)	-5%	u	14%	-14%	1%	-3%
CCOC(=O)CC(C(=O)OCC)P(=O)(c1ccccc1)c1ccccc1 (stereo not given)	-5%	10µM*	23%	-3%	4%	8%
NC(=O)/N=N/C(N)=O	-2%	0.45µM*	x	10µM*	x	x
O=C(O)c1cccc(Nc2cc(Cl)c3nonc3c2[N+](=O)[O-])c1	u	u	12%	x	x	-12%
CCOc1ccccc1N(CC(=O)N1CCOCC1)S(=O)(=O)c1ccc(SC)cc1	-6%[10 µM]	8.9µM*	-13%	2%	9%	0%
CCOc1ccc(CNS(=O)(=O)c2ccc(-c3coc(C)n3)cc2)cc1OC	x	x	x	x	3%[46 µM]	x
CC(=O)c1cccc(NC(=O)c2ccc(S(=O)(=O)N3CCCCC3)cc2)c1	-18%[0.074 µM]	22µM*	u	-7%	-20%	-3%
CC(=O)n1cc([C@H]2C=C(C(=O)O)O[C@@H](OCCCCO)C2)c2ccccc21	17%[10 µM]	u	8%[9.22 µM]	x	x	-15%
COCCNC(=O)/C(C#N)=C/c1ccc(N2CCOCC2)o1	x	32µM*	u	u	-5%	u
COc1ccc(Cl)cc1C(=O)Nc1nnc2n1CCS2	x	x	x	x	14%[46 µM]	x
O=C1C2[C@@H](c3ccccc3)N[C@@H](c3ccccc3)C1[C@H](c1ccccc1)N[C@H]2c1ccccc1	-19%[10 µM]	10%[13.5 µM]	x	-17%	x	x
N#CCCn1c(=O)c(-c2ccccc2)nc2cnc(Oc3cccc(Cl)c3)nc21	22%	u	x	u	x	x
O=C(c1ccco1)[C@@H]1[C@@H]2C(=O)N(c3ccc(F)cc3)C(=O)[C@@H]2[C@H]2C=Cc3ccccc3N21	24%[10 µM]	u	21%	-22%	u	-17%
Cc1ccc(C(=O)CNc2ccc(Cl)cc2)cc1	-30%	10µM*	10%	x	x	-1%
CC(C)NCc1c(O)c(Br)cc2oc3c(c12)CCCC3	4%[10 µM]	9%	-17%	-9%	-5%	-9%
COc1ccc(NC(=S)N(Cc2ccc(N(C)C)cc2)Cc2ccco2)cc1	10%[10 µM]	11µM*	16%	-25%	u	2%
COc1cccc2c1C(=O)c1c(O)c3c(c(O)c1C2=O)C[C@@](O)(C(=O)CO)C[C@@H]3OC1CC(N)C(O)C(C)O1 (stereo not given in full)	-58%	x	2.5µM*	x	u	x
SMILES	HTT ATP protect	ALDH1A1 block	HttQ103 aggreg	HPGD block	LMNA splice mod	JMJD2E inh
CCOC(=O)CNC(=O)CSc1nnc(SCC(=O)NCC(=O)OCC)s1	-12%	0.25µM*	9%	u	4%	-7%
Cc1nc2c(c(SCC(=O)Nc3ccccc3C(F)(F)F)n1)CCC2	x	x	x	x	3%[46 µM]	x
C/C(=C\c1ccccc1)C(=O)NCCCn1ccnc1	x	4%	3%	x	-20%[46 µM]	4%
CC(C)(C)c1ccc(C(=O)NC(=S)Nc2ccc(N3CCOCC3)cc2)cc1	2%[10 µM]	10µM*	2%	-5%	u	0%
Cc1ccc2[nH]c(=O)c(CN(CC3CCCO3)S(=O)(=O)c3cccc4nsnc34)cc2c1 (stereo not given)	-17%	20µM*	11%	-8%	-14%	5%
CCN(C(=O)/C=C/c1ccc2c(c1)OCO2)c1ccccc1	13%[10 µM]	-15%	19%	28µM*	1%	-25%
CCC1=C2CC[C@H]3C(=O)N(c4ccccc4)C(=O)[C@H]3[C@H]2[C@@]2(C)C(=O)N(Cc3ccccc3)C(=O)N2C1=O	-22%	20µM*	x	-12%	x	-26%
CCC(C)C(=O)OC1CCC=C2C=CC(C)C(CCC3CC(O)CC(=O)O3)[C@@H]21 (stereo not given in full)	-49%	-11%	-30%	3%	u	-9%
Cc1ccc(-c2noc(CCC(=O)Nc3ccccc3C)n2)cc1	20%[0.074 µM]	-4%	-1%	-7%	u	-9%
CCOC(=O)CN/C=C(\C#N)c1ccccc1	x	-7%	-2%	-10%	-3%	21%
CCOc1ccccc1NC(=O)CSc1nnnn1-c1ccc(C(=O)OC)cc1	-2%[10 µM]	-5%	-5%	-21%	-2%	0%
COc1ccccc1N1CCN(/N=C/c2ccc(O)c(O)c2)CC1	-13%[10 µM]	u	3%[9.22 µM]	x	x	28µM*
Nc1cccc(N)c1	-56%	-5%	x	-5%	x	x
CCC[C@@H]1C[C@@]1(CCC)[C@@H](NP(=O)(c1ccccc1)c1ccccc1)c1ccc(C(=O)OC)cc1	-129%	6%	u	-15%	u	4%
O=C(Nc1cccc2cccnc12)c1ccc(F)cc1	x	x	x	x	6%[46 µM]	x
Nc1nc(=S)c2[nH]cnc2[nH]1	-85%	u	x	35µM*	x	-28%
COc1ccc(/C=N/NC(=O)c2cc(O)c(O)c(O)c2)cc1Cn1cc([N+](=O)[O-])cn1	-52%	u	10%	x	-4%[46 µM]	2.2µM*
O=C1CCCC(O)=C1C(C#Cc1ccccc1)C1=C(O)CCCC1=O	6%[10 µM]	6.3µM*	12%	4µM*	u	u
O=c1oc2ccccc2c(NCc2ccccc2F)c1[N+](=O)[O-]	10%[10 µM]	1.1µM*	-6%	16µM*	-7%	0%
CN(C)C(=S)Nn1c(-c2ccccc2)nc2ccccc2c1=O	15%[10 µM]	-2%	-1%	-1%	-2%	-3%
Cc1ccc(S(=O)(=O)N/N=c2\oc3ccccc3cc2C(=O)Nc2cccc(C)c2)cc1	18%[10 µM]	0.16µM*	8%	-13%	2%	2%
